From PubChem BioAssay (Tox21)
Results filed as inconclusive are left out. Entries that show only a call come without a potency. Calls of active or inactive are those of the source. Calls come from the whole dose curve.

Biological target: Vitamin D3 receptor (Homo sapiens) (UniProt P11473)
Test: qHTS assay to identify small molecule agonists of the vitamin D receptor (VDR) signaling pathway (AID 743222)
Settings: HEK293T VDR-UAS-bla, beta-lactamase FRET ratio, 16 h; series mostly up to 63.5 µM
Excerpt: National Center for Advancing Translational Sciences [NCATS]
NIH Chemical Genomics Center [NCGC]
U.S. Environmental Protection Agency [EPA]
National Institutes of Environmental Health Sciences [NIEHS]
National Toxicology Program [NTP]
U.S. Food and Drug Administration [FDA]
The vitamin D receptor (VDR), a member of nuclear hormone receptor superfamily, plays a critical role in calcium homeostasis and bone metabolism. It is also involved in cell differentiation and growth, and thrombogenicity.
Tox21 Assay Protocol Summary:
VDR-bla cells were dispensed at 2,000 cells/6 uL/well into black wall/clear-bottom 1536-well plates using a Multidrop Combi (Thermo Fisher Scientific, Waltham, MA) dispenser. After the assay plates were incubated at a 37C and 5% CO2 for 4 h, 23 nL of compounds dissolved in DMSO, positive controls or DMSO only was transferred to the assay plate by a Pintool station (Kalypsys, San Diego, CA). The plates were incubated at 37C and 5% CO2 for 16 h. After 1 uL of LiveBLAzerTM B/G FRET substrate was added using a Bioraptr Flying Reagent Dispenser (FRD) workstation (Beckman Coulter, Indianapolis, IN, USA), the plates were incubated at room temperature for 2 h, and fluorescence intensity was measured by an Envision plate reader (PerkinElmer, Shelton, CT).
Potency is the fitted concentration of half-maximal effect.

Chain of Vitamin D3 receptor (Homo sapiens) (P11473 whole entry, looked up): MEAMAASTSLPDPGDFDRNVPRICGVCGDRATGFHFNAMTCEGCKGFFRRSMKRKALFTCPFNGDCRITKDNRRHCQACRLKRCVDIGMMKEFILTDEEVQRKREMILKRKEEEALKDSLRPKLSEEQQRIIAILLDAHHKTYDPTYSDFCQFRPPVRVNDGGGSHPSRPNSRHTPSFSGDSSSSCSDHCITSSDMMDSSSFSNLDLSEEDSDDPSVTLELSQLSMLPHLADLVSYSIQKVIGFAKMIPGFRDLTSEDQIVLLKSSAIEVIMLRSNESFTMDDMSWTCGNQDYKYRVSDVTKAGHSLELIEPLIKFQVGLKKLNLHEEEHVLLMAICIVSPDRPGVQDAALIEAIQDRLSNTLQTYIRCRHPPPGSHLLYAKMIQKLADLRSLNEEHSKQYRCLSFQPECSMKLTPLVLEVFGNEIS

Row | Compound | Potency
1 | C/C=C/C=C/C(=O)O | inactive
2 | CCCCCCCCCCCC[N+](C)(C)Cc1ccccc1 | inactive
3 | O=C(O)c1ccccc1 | inactive
4 | CN1[C@@H]2CC(OC(=O)[C@H](CO)c3ccccc3)C[C@H]1[C@@H]1O[C@@H]12 (stereo not given in full) | inactive
5 | CCCC[P+](CCCC)(CCCC)CCCC | inactive
6 | Cc1c(C(=O)O)c(O)cc2c1C(=O)c1c(O)c([C@@H]3O[C@H](CO)[C@@H](O)[C@H](O)[C@H]3O)c(O)c(O)c1C2=O | inactive
7 | CC(C)NCC(O)c1ccc(O)c(O)c1 (stereo not given) | inactive
8 | OC[C@H]1O[C@H](O[C@]2(CCl)O[C@H](CCl)[C@@H](O)[C@@H]2O)[C@H](O)[C@@H](O)[C@H]1Cl | inactive
9 | CCCCC1(COC(=O)CCC(=O)O)C(=O)N(c2ccccc2)N(c2ccccc2)C1=O | inactive
10 | CCCCNC(=O)NS(=O)(=O)c1ccc(C)cc1 | inactive
11 | CCCCOC(=O)c1ccc(O)cc1 | inactive
12 | CN1CCc2cccc3c2[C@H]1Cc1ccc(O)c(O)c1-3 | inactive
13 | CN1CCC[C@H]1c1cccnc1 | inactive
14 | O=c1[nH]cc(F)c(=O)[nH]1 | inactive
15 | NS(=O)(=O)c1cc2c(cc1Cl)NCNS2(=O)=O | inactive
16 | C1CCC(C(CC2CCCCN2)C2CCCCC2)CC1 (stereo not given) | inactive
17 | NC(CO)(CO)CO | inactive
18 | C=C(C)C(=O)OCC(C)O (stereo not given) | inactive
19 | CC12CCC(CC1)C(C)(C)O2 | inactive
20 | CN(C)CCOC(C)(c1ccccc1)c1ccccn1 (stereo not given) | inactive

Row | Compound | Potency
21 | CCCCCCc1ccc(O)cc1O | inactive
22 | O=C(O)CC(O)C(=O)O (stereo not given) | inactive
23 | CCOc1ccc(NC(C)=O)cc1 | inactive
24 | CN(N=O)C(=O)N[C@@H]1[C@@H](O)[C@H](O)[C@@H](CO)O[C@@H]1O | inactive
25 | Cc1cc(=O)oc2cc(O)ccc12 | 21.1 µM (active)
26 | CCN(CC)C(=O)c1cccc(C)c1 | inactive
27 | CCCCCCCCCCCCCCCC[N+](C)(C)Cc1ccccc1 | inactive
28 | CC(=O)CC(c1ccccc1)c1c(O)c2ccccc2oc1=O (stereo not given) | inactive
29 | CC1(C)O[C@@H]2C[C@H]3[C@@H]4CCC5=CC(=O)C=C[C@]5(C)[C@@]4(F)[C@@H](O)C[C@]3(C)[C@]2(C(=O)CO)O1 | inactive
30 | COc1ccc(C(Cl)=C(c2ccc(OC)cc2)c2ccc(OC)cc2)cc1 | inactive
31 | F[B-](F)(F)F | inactive
32 | COc1ccc2cc(S(=O)(=O)N[C@H](CC(=O)N[C@H](Cc3ccc(CN4[C@H](C)CCC[C@@H]4C)cc3)C(=O)N(C)C(C)C)c3ccc4c(c3)OCO4)ccc2c1 | inactive
33 | O=C(Nc1ncc([N+](=O)[O-])s1)c1cccs1 | inactive
34 | Cc1ncc([N+](=O)[O-])n1C | inactive
35 | CNNCc1ccc(C(=O)NC(C)C)cc1 | inactive
36 | CCc1nc(N)nc(N)c1-c1ccc(Cl)cc1 | inactive
37 | COc1ccc(OC(F)(F)F)cc1CN[C@H]1CCCN[C@H]1c1ccccc1 | inactive
38 | CS(=O)(=O)OCCCCOS(C)(=O)=O | inactive
39 | NC(=O)c1cccnc1 | inactive
40 | CCCCCCCC(=O)OCC(COC(=O)CCCCCCC)OC(=O)CCCCCCC | inactive
